Records with an inconclusive call do not appear. A structure can be active in one record and inactive in another. Calls of active or inactive are those of the source. Unless noted, the call rests on the fitted dose curve; in most records, active means well fitted curve in the direction sought with a large enough effect; inconclusive means small, poorly fitted or top-dose-only effect, or another doubt; inactive means no such curve, though single readings can be large; an effect the other way counts as inactive or inconclusive.
Columns and labels:
[1] = Cell Proliferation Assay Versus the ED40515 IL2 Dependent ATL cell lines (AID 1053195; calls by dose curve); details: ED40515 IL2-dependent ATL cells
Procedure, shortened: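 CellTiter-Glo luminescence (15 min, RT) measured viability after 48 hours at 37C; cells were ED40515 +IL2, 1000/well, in phenol red-free RPMI with 5% FBS. Controls: DMSO and 9.2 uM bortezomib.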

[2] = Identifying Small Molecule Inhibitors of Pancreatic Cancer Stem Cells (A2780, Spheroid) (AID 1259357); details: Potency: A2780 spheroid viability; series mostly up to 46.1 µM;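 further: spheroids pre-formed over 14 days in stem cell medium on hydrogel; compound exposure lasted 48 h before the ATP luminescence read; 100% = DMSO treated cells and 0% = wells without cells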
Procedure, shortened: (§1)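 Spheroids grown 14 days in stem cell media on hydrogel-coated nonadherent plates; 2D lines seeded directly. Compounds added after 4 h attachment, 48 h at 37C, 5% CO2; CellTiter-Glo luminescence normalized to DMSO (no inhibition) and no-cell wells (full inhibition).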

[3] = Identifying Small Molecule Inhibitors of Pancreatic Cancer Stem Cells (SN12C, Adherent) (AID 1259358); details: viability/growth inhibition; series mostly up to 46.1 µM;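 further: cell survival measured after 48 h of compound exposure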; further: potency means the concentration at half of the fitted maximal effect
Procedure, shortened: (§2)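 After a 4 h attachment period, compounds were pinned into wells and cultures held 48 h under standard incubator conditions. Viability was then measured as CellTiter-Glo luminescence following 10 min at room temperature.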

[4] = Identifying Small Molecule Inhibitors of Pancreatic Cancer Stem Cells (SN12C, Spheroid) (AID 1259360); details: Potency: SN12C spheroid viability; series mostly up to 46.1 µM; further: potency means the concentration at half of the fitted maximal effect;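 on viability (% of control): 100% = DMSO-treated cells and 0% = wells without cells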
Procedure, shortened: as §1

[5] = Identifying Small Molecule Inhibitors of Pancreatic Cancer Stem Cells (A278, Adherent) (AID 1259361); details: series mostly up to 46.1 µM;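 further: viability read after 48 h compound exposure; nearly all actives have a fitted effect of over 35% in size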;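 on viability (% of control): 100% = DMSO-treated cells and 0% = cell-free media-only wells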
Procedure, shortened: as §2

[6] = High-throughput drug toxicity screening in the BPDCN cell line Cal-1 (AID 1224825; call rule not given here); details: Cal-1 BPDCN cell viability, qHTS; at 45.8 µM (top of the series) unless noted
Procedure, shortened: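 Viability of the BPDCN line Cal-1 is measured as ATP-based luminescence (CellTiter-Glo) following 48 h incubation with compounds. Percent activity uses DMSO-treated wells as 100% and 9.2 uM bortezomib as 0%.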

[7] = qHTS assay for measurement of the activity of small molecule inhibitors on Zika virus induced Caspase-3 activity in human iPSC derived neural progenitor cells (hNPCs) (AID 1224857); details: hNPCs ZIKV-induced caspase-3/7, Caspase-Glo luminescence, 6 h; series mostly up to 45.7 µM; further: nearly all actives have a fitted effect of over 65% in size; further: potency means the concentration at half of the fitted maximal effect
Procedure, shortened: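 Cells were plated at 350 per well and grown 16 to 20 hours. Compound pretreatment lasted one hour, after which ZIKV (2 FFU/cell) was added for 6 hours. Percent inhibition was normalized between uninfected and infected controls.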

[8] = qHTS assay for measurement of the activity of small molecule inhibitors on Zika virus induced Caspase-3 activity in human astrocytoma cells (AID 1224859); details: SNB-19 ZIKV-induced caspase-3/7, luminescence, 6 h; series mostly up to 45.7 µM; further: potency means the concentration at half of the fitted maximal effect
Procedure, shortened: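 Percent inhibition of virus-induced caspase-3/7 signal is calculated against uninfected and ZIKV-infected control cells. Cells are SNB-19, infected at 2 FFU/cell for 6 h after 1 h compound exposure.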

[9] = qHTS Screen of the MIPE 4.0 Collection Against Ewings Sarcoma (RDES) (AID 1259252); details: RD-ES Ewing sarcoma viability, CellTiter-Glo, 48 h; series mostly up to 45.8 µM; further: nearly all actives have a fitted effect of over 35% in size; further: potency means the concentration at half of the fitted maximal effect
Procedure, shortened: (§3)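 Measured: ATP luminescence (CellTiter-Glo) 10 min after reagent addition, following 48 h drug treatment. Relative luciferase units converted to percent activity, with no-cell wells as full and DMSO wells as zero inhibition.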

[10] = qHTS Screen of the MIPE 4.0 Collection Against Ewings Sarcoma (TC71) (AID 1259253); details: TC71 Ewing sarcoma viability, CellTiter-Glo, 48 h; series mostly up to 45.8 µM; further: nearly all actives have a fitted effect of over 40% in size; further: potency means the concentration at half of the fitted maximal effect
Procedure, shortened: as §3

[11] = qHTS Screen of the MIPE 4.0 Collection Against Ewings Sarcoma (EW8) (AID 1259255); details: EW8 Ewing sarcoma viability, CellTiter-Glo, 48 h; series mostly up to 45.8 µM; further: nearly all actives have a fitted effect of over 35% in size; further: potency means the concentration at half of the fitted maximal effect;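 on viability: 100% = DMSO-treated cells and 0% = medium-only wells without cells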
Procedure, shortened: as §3

[12] = qHTS Screen of the MIPE 4.0 Collection Against Ewings Sarcoma (TC32) (AID 1259256); details: TC32 Ewing sarcoma viability, CellTiter-Glo, 48 h; series mostly up to 45.8 µM; further: nearly all actives have a fitted effect of over 45% in size; further: potency means the concentration at half of the fitted maximal effect
Procedure, shortened: as §3

[13] = Identifying Small Molecule Inhibitors of Pancreatic Cancer Stem Cells (Panc1, Adherent) (AID 1259362); details: Potency: viability; series mostly up to 46.1 µM; further: potency means the concentration at half of the fitted maximal effect;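 on viability, % of control: compound exposure lasted 48 h before the viability read; plate controls were DMSO-treated cells for no effect and cell-free media wells for full effect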
Procedure, shortened: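 Viability is scored by CellTiter-Glo luminescence 48 h after dosing, expressed as percent activity against vehicle and no-cell references. Spheroid formats rely on cells cultured 14 days in stem cell media beforehand.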

[14] = P-glycoprotein substrates identified in KB-3-1 adenocarcinoma cell line, qHTS therapeutic library screen (AID 1346986); details: KB-3-1 parental cells viability, CellTiter-Glo, 72 h; series mostly up to 44.5 µM; further: nearly all actives have a fitted effect of over 60% in size; on activity change, negative = cytotoxicity: on the % scale 0 is the no-effect control and ±100 the full control effect
Procedure, shortened: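 Using luminescence to quantify ATP, parental and P-gp-overexpressing KB cells were compared after 72 h compound titration. KB-8-5-11 was also run with the P-gp inhibitor tariquidar.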

[15] = P-glycoprotein substrates identified in KB-8-5-11 adenocarcinoma cell line, qHTS therapeutic library screen (AID 1346987); details: KB-8-5-11 (P-gp overexpressing) viability, CellTiter-Glo, 72 h; series mostly up to 44.5 µM; further: nearly all actives have a fitted effect of over 65% in size; further: potency means the concentration at half of the fitted maximal effect; on activity change, negative = cytotoxicity: on the % scale 0 is the no-effect control and ±100 the full control effect
Procedure, shortened: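 Human cervical adenocarcinoma KB-8-5-11 cells, selected in colchicine to over-express P-gp and assayed without it, were exposed for 72 h to titrated compounds. An ATP-based luminescent viability signal gave AC50.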

[16] = High-throughput drug toxicity screening in the BPDCN cell line Gen2.2 (AID 1224824; call rule not given here;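 further: cells exposed to compounds for 48 h before reading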); details: Gen2.2 BPDCN cells; at 45.8 µM (top of the series) unless noted
Procedure, shortened: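 Readout is ATP luminescence from Gen2.2 cells after two days of drug exposure in serum-containing medium at 37 °C. Values express percent activity, with vehicle defining full signal and 9.2 uM bortezomib defining zero.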

[17] = qHTS assay to identify small molecule inhibitors of chordoma cells - UCH-1 (AID 1259355); details: UCH-1 chordoma viability, CellTiter-Glo, 48 h, combination, with auranofin plus four topoisomerase inhibitors; series mostly up to 46.1 µM; further: on the % scale 0 is the no-effect control and ±100 the full control effect; nearly all actives have a fitted effect of over 55% in size
Procedure, shortened: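 A 48hr growth-inhibition format: each drug tested at 15 concentrations together with added auranofin, camptothecin, doxorubicin, rubitecan and topotecan, with cell viability quantified as CellTiter-Glo luminescence.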

[18] = qHTS assay to identify small molecule inhibitors of chordoma cells - UCH-2 (AID 1259356); details: UCH-2 chordoma viability, CellTiter-Glo ATP luminescence, 48 h; series mostly up to 46.1 µM; further: on the % scale 0 is the no-effect control and ±100 the full control effect
[19] = Identifying Small Molecule Inhibitors of Pancreatic Cancer Stem Cells (Panc1, Spheroid) (AID 1259359); details: Panc1 spheroid cancer stem cell viability; series mostly up to 46.1 µM;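 further: compound exposure lasted 48 h before reading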
Procedure, shortened: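 Adherent (2D) versus sphere (3D) formats; spheres generated 14 d in SCM beforehand. Compound transferred by pin tool after 4 h, 48 h incubation, CellTiter-Glo endpoint.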

[20] = Natriuretic polypeptide receptor (hNpr1) antagonism - Pilot counterscreen GloSensor control cell line (AID 1347045; calls by dose curve; further: on the % scale 0 is the no-effect control and ±100 the full control effect); details: HEK293 cGMP GloSensor cells, SNP-stimulated luminescence, 20 min; series mostly up to 38.3 µM
Procedure, shortened: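 The SNP-driven cGMP luminescence signal (50 uM, 20 min, room temperature) was measured in GloSensor HEK293 control cells. Compounds were tested as a LOPAC titration series and preincubated for 30-50 min.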

C[C@@H]1C[C@H]2[C@@H]3CCC4=CC(=O)C=C[C@]4(C)C3(F)[C@@H](O)C[C@]2(C)[C@@]1(O)C(=O)CO (stereo partly drawn)
inactive: Potency [2] | Potency [3] | Potency [4]
active: Potency [1] 2.64 µM | IC50 (viability decrease) [5] 23.5 µM

CC[C@H](Nc1ncnc2nc[nH]c12)c1nc2cccc(F)c2c(=O)n1-c1ccccc1
inactive: Potency [7] | Potency [8] | Potency [13] | outcome [14] inactive [at 9.29 µM] | activity change, negative = cytotoxicity [15] 3.11% [at 9.29 µM]
active: Potency [1] 5.9 µM | Potency [9] 2.35 µM | Potency [10] 2.96 µM | Potency [11] 2.64 µM | Potency [12] 2.96 µM | IC50 (viability decrease) [5] 20.9 µM
18.8%: viability (% of control) [6]

CC[C@@H](C)[C@H](NC(=O)[C@H](CC1CCCCC1)NC(=O)c1ccno1)C(=O)N1CCC2(CCc3ccccc32)CC1
active: Potency [1] 2.64 µM | Potency [4] 11.8 µM
inactive: Potency [8] | Potency [9] | Potency [11] | Potency [3] | Potency [15]

Cc1ccnc(NS(=O)(=O)c2ccc(NC(=O)Nc3ccc(S(=O)(=O)Nc4nccc(C)n4)cc3)cc2)n1
inactive: Potency [7] | Potency [8] | Potency [14]
active: Potency [1] 23.5 µM | Potency [4] 18.7 µM | Potency [13] 0.0235 µM
14.8 µM (active) and inactive: Potency [15]
75.2%: cell viability, % of control (lower = more cytotoxic) [16]

CC(C)(N)C(=O)N[C@H](COCc1ccccc1)C(=O)N1CCC2(CC1)CN(S(C)(=O)=O)c1ccccc12
inactive: Potency [7] | Potency [8] | Potency [4] | Potency [15]
active: Potency [1] 11.8 µM | Potency [9] 20.9 µM | Potency [11] 20.9 µM

CCC(C)(C)C(=O)O[C@H]1C[C@@H](C)C=C2C=C[C@H](C)[C@H](CC[C@@H]3C[C@@H](O)CC(=O)O3)[C@H]21
inactive: Potency [7] | Potency [8] | Potency [17] | outcome [18] | Potency [19] | Potency [4]
59.6%: viability (% of control) [6]
active: Potency [1] 3.17 µM | Potency [9] 23.5 µM | Potency [10] 11.8 µM | Potency [11] 18.7 µM | Potency [12] 3.72 µM | IC50 (viability decrease) [5] 3.17 µM | Potency [15] 16.6 µM

Cc1c(C)c2c(c(C)c1O)CCC(C)(COc1ccc(CC3SC(=O)NC3=O)cc1)O2 (stereo not drawn)
91.7%: viability (% of control) [6]
inactive: Potency [7] | Potency [8] | Potency [9] | Potency [10] | Potency [11] | Potency [12] | Potency [17] | outcome [18] | Potency [3] | Potency [4] | Potency [13] | Potency [15]
active: Potency [1] 16.6 µM

COc1ccc(CC2=NN3C([C@@H](CCc4ccccc4)[C@@H](C)O)=NC(C)C3C(=O)N2)cc1OC (stereo partly drawn)
active: Potency [1] 10.5 µM | Potency [7] 9.35 µM | Potency [8] 10.5 µM | IC50 (viability decrease) [5] 23.5 µM
inactive: Potency [9] | Potency [11] | Potency [12] | Potency [4] | Potency [13] | Potency [15]
276%: cell viability, % of control (lower = more cytotoxic) [16]

Nc1nc2ccc(OC(F)(F)F)cc2s1
inactive: Potency [7] | Potency [8] | Potency [17] | outcome [18] | Potency [3] | outcome [20]
93.2%: cell viability, % of control (lower = more cytotoxic) [16]
active: Potency [1] 23.5 µM

C[C@]1(c2nc3c(C(N)=O)cccc3[nH]2)CCCN1
active: Potency [1] 16.6 µM | Potency [12] 18.7 µM | IC50 (viability decrease) [5] 18.7 µM
88%: viability (% of control) [6]
inactive: Potency [7] | Potency [8] | Potency [11] | Potency [3] | Potency [15]

Cc1cc(SCc2sc(-c3ccc(C(F)(F)F)cc3)nc2C)ccc1OCC(=O)O
114%: viability (% of control) [6]
inactive: Potency [7] | Potency [8] | Potency [9] | Potency [2] | Potency [3] | Potency [4] | Potency [14] | Potency [15]
active: Potency [1] 26.4 µM | Potency [12] 5.26 µM

Cc1ccc2c(c1)C(=O)[C@@]1(O)CCN(c3ccccc3)C1=N2
active: Potency [1] 13.2 µM
inactive: Potency [3] | Potency [4] | IC50 (viability decrease) [5]

CN(C)c1ccc(C2Nc3ccc4ccccc4c3C3=C2C(=O)CC(C)(C)C3)cc1Br (stereo not drawn)
inactive: Potency [7] | Potency [8] | Potency [11] | Potency [3] | Potency [4] | Potency [15]
119%: cell viability, % of control (lower = more cytotoxic) [16]
active: Potency [1] 14.8 µM | Potency [12] 16.6 µM

O=S(=O)(N=Cc1c(O)ccc2ccccc12)c1cccs1
45.4%: viability (% of control) [6]
active: Potency [1] 20.9 µM | Potency [9] 0.105 µM | Potency [10] 1.66 µM | Potency [11] 7.43 µM | Potency [12] 0.372 µM
inactive: Potency [7] | Potency [8] | Potency [3] | Potency [4] | IC50 (viability decrease) [5] | Potency [13] | Potency [15]

Cc1ccc(-n2nc(C(C)(C)C)cc2NC(=O)Nc2ccc(OCCN3CCOCC3)c3ccccc23)cc1
inactive: Potency [8] | Potency [14]
64.8%: viability (% of control) [6]
active: Potency [1] 26.4 µM | Potency [9] 29.6 µM | Potency [10] 20.9 µM | Potency [12] 20.9 µM | IC50 (viability decrease) [5] 18.7 µM

Cn1cc(-c2ccc3nnc(C(F)(F)c4ccc5ncccc5c4)n3n2)cn1
inactive: Potency [7] | Potency [8] | Potency [3] | IC50 (viability decrease) [5] | Potency [15]
active: Potency [1] 7.43 µM | Potency [12] 0.833 µM
64.2%: viability (% of control) [6]
55.7%: cell viability, % of control (lower = more cytotoxic) [16]

Nc1nc2[nH]cc(CCc3ccc(C(=O)N[C@@H](CCC(=O)O)C(=O)O)cc3)c2c(=O)[nH]1
active: Potency [1] 0.0296 µM | Potency [10] 0.264 µM | Potency [12] 0.662 µM | Potency [3] 0.662 µM
inactive: Potency [7] | Potency [8] | Potency [17] | outcome [18] | Potency [2] | Potency [4]
115%: cell viability, % of control (lower = more cytotoxic) [16]

CN(C(=O)c1ccc(F)cc1C(F)(F)F)C1CCN(c2nnc(-c3ccnn3C)c3ccccc23)CC1
inactive: Potency [7] | Potency [8] | Potency [3] | Potency [4] | Potency [15]
13.6%: cell viability, % of control (lower = more cytotoxic) [16]
active: Potency [1] 2.96 µM | Potency [9] 20.9 µM

From PubChem BioAssay (NCATS)
